AmpC nodet inh – Promiscuous and Specific Inhibitors of AmpC Beta-Lactamase (assay without detergent). P00811. AmpC nitrocefin hydrolysis, absorbance 480 nm, no detergent. Potency, µM (highest dose often 28.7 µM), for inactives: top-dose activity change, negative = inhibition. AID 585, 2007. 71,000 tested, 1.8% active; note: % of control where 0% means no effect
Target sequence (P00811 whole entry, looked up): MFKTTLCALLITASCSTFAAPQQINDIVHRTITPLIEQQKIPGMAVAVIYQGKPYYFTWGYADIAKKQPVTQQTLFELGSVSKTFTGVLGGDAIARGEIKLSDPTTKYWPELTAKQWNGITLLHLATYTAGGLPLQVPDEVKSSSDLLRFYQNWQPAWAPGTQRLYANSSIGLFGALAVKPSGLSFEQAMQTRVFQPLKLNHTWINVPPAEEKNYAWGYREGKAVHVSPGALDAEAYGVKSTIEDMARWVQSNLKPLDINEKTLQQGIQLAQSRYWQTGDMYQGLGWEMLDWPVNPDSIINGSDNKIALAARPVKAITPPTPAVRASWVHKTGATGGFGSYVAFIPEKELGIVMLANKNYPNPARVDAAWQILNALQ
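AmpC in 20 mM phosphate buffer pH 7.0 was preincubated 15 min at room temperature with compounds. Nitrocefin (800 uM stock) was then added and hydrolysis followed at 480 nm every 20 s for 4 min.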
Prx2 Sm inh – Schistosoma Mansoni Peroxiredoxins (Prx2). Schistosoma mansoni peroxiredoxin 2 (Prx2). S. mansoni Prx2 activity coupled to TGR/GSH (TGR is thioredoxin glutathione reductase), NADPH fluorescence loss, qHTS. Potency, µM. 65,000 tested, 0.07% active
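Purified S. mansoni TGR and Prx2 in pH 7.4 phosphate buffer with EDTA and Tween-20 were preincubated with compounds for 15 min. Further NADPH/GSH was added, then a 2.5 mM H2O2 aliquot initiated turnover, followed kinetically by NADPH fluorescence.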
AmpC inh det – Promiscuous and Specific Inhibitors of AmpC Beta-Lactamase (assay with detergent) | P00811 | purified AmpC, nitrocefin hydrolysis with detergent | Potency, µM (titrated, usually from 28.7 µM), for the others: at the highest dose activity change, negative = inhibition | 71,000 tested, 0.09% active | AID 584, 2007; active = well fitted curve in the direction sought with a large enough effect; inconclusive = small, poorly fitted or top-dose-only effect; note: % is set by controls: 0 for no effect and ±100 for the full control effect
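E. coli AmpC (5.3 nM) in 20 mM phosphate pH 7.0 with 0.01% Triton X-100, preincubated 15 min RT with compound; nitrocefin (2 uL of 800 uM stock) hydrolysis followed by 480 nm absorbance every 20 s over 4 min.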
LT uptake inh – qHTS Assay for Anthrax Lethal Toxin Internalization | Cells, anthrax lethal toxin internalization, FRET ratio (460/530) | Potency, µM (highest dose often 40 µM), inactives show top-dose activity change, negative = inhibition, most hits filed as inhibitors | 70,000 tested, 0.67% active; note: % is set by controls: 0 for no effect and ±100 for the full control effect; nearly all actives have a fitted effect of over 50% in size
* marks the source's active call; other numbers are inactive results; ? = inconclusive; nt = no result given; ! = a repeat was not active; [ ] = remark or other dose. Only some compounds are listed: those with a hit (about 2.6% of all), similar ones and a draw of the others. Unless noted, calls come from the whole dose curve. Potency is the fitted concentration of half-maximal effect.

SMILES	AmpC nodet inh	Prx2 Sm inh	AmpC inh det	LT uptake inh
Cc1ccc(NC(=O)NCCN2C(=O)C3C4C=CC(C4)C3C2=O)cc1 (configuration not stated)	3.98µM*[single pt active]	>57	9.9%	2.9%
Cc1ccc(Cn2ccc(NC(=O)c3cc(-c4ccccc4)on3)n2)cc1	?	>57	-0.5%	-13.1%
O=C(N/N=C\c1ccccc1O)c1ccccc1O	15.8µM*	>57	-0.9%	?
CCc1ccccc1N1CC23C=CC(O2)C(C(=O)OCC(C)C)C3C1=O (configuration not stated)	40.9%	>57	8.3%	9.1%
CCOC(=O)c1ccc(NC(=O)C2CCN(S(=O)(=O)c3ccccc3)CC2)cc1	6.4%	>57	10.0%	3.98µM*
COc1ccccc1OCc1nnc(SCC(=O)c2cc(Cl)ccc2OC)o1	34.8%	>57	-0.5%	12.6µM*
C/C=C/C=C/C=O	-5.3%	nt	5.1%	9.7%
C[C@]1(O)CC[C@H]2[C@@H]3[C@@H](O)CC4=CC(=O)CC[C@@]4(C)[C@H]3CC[C@]21C	-4.4%[5.75 µM]	>57	-3.9%[5.75 µM]	1.7%[8 µM]
CC(C)CON=O	-10.2%	nt	9.6%	nt
Cc1nn(Cc2nc(-c3cccs3)no2)c(C)c1Br	2.51µM*[single pt active]	>57	10.5%	-18.2%
CN1CCN(c2ncnc3ccc(-c4ccccc4C(F)(F)F)cc23)CC1	126.1%	>57	9.8%	12.6µM*
COc1ccc(-c2coc3cc(O[C@@H]4O[C@@H](CO)[C@@H](O)[C@@H](O)[C@H]4O)cc(O)c3c2=O)cc1	24.6%	>57	-0.6%	?
O=C(Nc1ccccc1)C1=C(O)CC(c2ccco2)CC1=Nc1ccccc1 (configuration not stated)	7.94µM*	>57	21.0%	-1.9%
O=C1c2ccccc2C(Nc2ccc3c(c2)OCCO3)N1c1ccccn1 (configuration not stated)	13.9%	>57	8.6%	?
N=C1CCC[C@@H]1C(=S)SCCC(N)=O	0.4%[5.75 µM]	>57	-1.0%[5.75 µM]	-2.9%[8 µM]
COc1ccccc1S(=O)Cc1ccc(C(=O)NCc2ccccc2Cl)o1 (configuration not stated)	3.98µM*[single pt active]	>57	12.2%	?
CCCc1c(-c2ccc(O)cc2)nn(-c2ccc(O)cc2)c1-c1ccc(O)cc1	7.94µM*!	>57	-6.6%	?
CN1CCN(c2ncnc3ccc(-c4ccccc4C#N)cc23)CC1	44.8%	>57	4.6%	?
C[C@@]12CC[C@H](O)C[C@@H]1CC[C@H]1[C@H]2C[C@@H](O)[C@]2(C)[C@@H](C3=CC(=O)OC3)CC[C@@]12O	-10.2%	>11.4	7.4%	?
Cc1cc(=O)oc2cc(OC3C=CC(C#CC(C)(C)C)OC3CO)ccc12 (configuration not stated)	nt	nt	nt	-20.6%[8 µM]
COc1ccc(NC(=O)CCCC2=NS(=O)(=O)c3ccccc3N2)cc1	3.98µM*[single pt active]	>57	13.1%	5.0%
CN(C(=O)c1ccccc1C(=O)O)C1CC(C)(C)NC(C)(C)C1	-5.4%	>57	11.1%	-11.8%
Cc1csc(NC(=O)C2CCCN(S(=O)(=O)c3cccnc3)C2)n1 (configuration not stated)	3.16µM*[single pt active]	>57	13.6%	-1.5%
Cc1c(Cl)cccc1NC(=O)c1cc(-c2ccc(O)cc2)on1	12.6µM*[single pt active]	>57	3.1%	?
Cc1cc(NC(=O)c2noc3c2CCc2ccccc2-3)n(-c2ccccc2)n1	2.51µM*[single pt active]	>57	11.9%	-11.5%
SMILES	AmpC nodet inh	Prx2 Sm inh	AmpC inh det	LT uptake inh
COc1cccc(Cn2c(=O)c(-c3cccs3)nc3cnc(OCc4ccccc4)nc32)c1	4.9%	>57	0.3%	?
CNC(=O)c1ccc2snnc2c1	3.98µM*[single pt active]	>57	9.6%	2.6%
C=CS(=O)(=O)c1ccc(Oc2ccc(S(=O)(=O)C=C)cc2)cc1	14.6%	?	1.6%	3.98µM*
Cc1nc2ccc(S(=O)(=O)NC(C(=O)N3CCC(C)CC3)C(C)C)cc2s1 (configuration not stated)	3.98µM*[single pt active]	>57	23.1%	-10.8%
Nc1nc(N)nc(CCCCc2nc(N)nc(N)n2)n1	3.8%[5.75 µM]	>57	-1.8%[5.75 µM]	11.7%[8 µM]
C[C@@]12CCC(=O)C=C1CC[C@H]1[C@H]3CC[C@](O)(C(=O)CO)[C@]3(C)CC[C@@H]12	15.2%	>57	-4.6%	13.3%
Cc1ccc2cc(C#N)c(SCC(=O)NCc3ccco3)nc2c1	-24.4%	>57	6.7%	-16.9%
Cc1ccc(NC(=O)NCCCN2CCOCC2)cc1	-3.5%	>57	-4.9%	-3.9%
COc1ccc(S(=O)(=O)Cc2ccc(C(=O)N3CCOCC3)o2)cc1	3.98µM*[single pt active]	>57	12.8%	2.4%
CN1[C@@H]2CC[C@H]1CC(O[C@@H](c1ccccc1)c1ccccc1N)C2 (some centres not stated)	11.2%	>57	-2.2%	-14.2%
CCCCC/C=C\C[C@H](O)/C=C\c1cccc(C[C@H](O)CCCCO)n1	137.3%	>57	6.8%	?
COc1ccc(OC)c([C@H]2Nc3ccccc3NC3=C2C(=O)CC(C)(C)C3)c1Br	73.8%	>11.4	-2.6%	11.4%
O=c1ccn([C@H]2O[C@H](CO)[C@@H](O)[C@@H]2O)c(=O)[nH]1	-1.2%	>57	-0.3%	?
CCC(C)[C@@H](C(=O)Nc1ccc(OC)c(OC)c1)N1Cc2ccccc2C1=O (some centres not stated)	3.98µM*[single pt active]	>57	13.3%	9.3%
O=C1c2ccccc2C(Nc2ccc3c(c2)OCCO3)N1Cc1ccc2c(c1)OCO2 (configuration not stated)	3.98µM*[single pt active]	>57	11.2%	?
CCN1CCN(c2cc(C)c3cc(NC(=O)c4cncc(Br)c4)ccc3n2)CC1	111.8%	>57	-4.3%	25.1µM*
O=C(C1CCCN(S(=O)(=O)c2cccnc2)C1)N1CCN(c2ccccn2)CC1 (configuration not stated)	3.98µM*[single pt active]	>57	11.8%	?
O=C(Nc1nc(-c2ccccn2)cs1)C1COc2ccccc2O1 (configuration not stated)	9.7%	>57	11.6%	?
CCOC(=O)C1CCN(C(=O)c2ccc(Cl)c(NC3=NC4CS(=O)(=O)CC4S3)c2)CC1 (configuration not stated)	3.98µM*[single pt active]	>57	11.8%	1.4%
COc1ccc(CN2C(=O)c3ccccc3C2C(=O)NCc2cccnc2)c(OC)c1 (configuration not stated)	21.4%	>57	-5.4%	3.1%
CN[C@H]1[C@H](C)O[C@@H](O[C@@H]2C/C=C(/C)C/C(C)=C\C=C/CC[C@@H](C)CNC(=O)/C=C\C=C/[C@H]2C)C[C@@H]1O	16.9%[5.75 µM]	>57	-1.7%[5.75 µM]	?
OCC1OC(c2ccccc2)C=CC1Oc1cc(Cl)cc(Cl)c1 (configuration not stated)	nt	nt	nt	-13.9%[8 µM]
C[C@@H]1CN(CCCn2c3ccccc3c3ccccc32)C[C@H](C)N1	84.4%	>57	-3.3%	31.6µM*
COc1cccc(-c2csc3nnc(SCC(=O)c4ccc(NC(C)=O)cc4)n23)c1	12.2%	>57	-5.9%	-8.2%
CCN1CCN(Cc2ccc(NC(=O)Nc3ccccc3)cc2)CC1	1.3%	>57	3.0%	?
c1ccc2c(N3CCCCC3)nc(N3CCCC3)nc2c1	22.1%	>57	-4.9%	10µM*

Screening results from PubChem.
